Source: the supplement of paper PMC11732987, “Enantioselective OTUD7B fragment discovery through chemoproteomics screening and high-throughput optimisation” (Communications Chemistry, 2025)

How the values were obtained:
Assay in all cases: log2 ratio of Biotin-Ahx-Ub-VS probe labelling (fragment/DMSO); higher = less target engagement (more negative = stronger competition), active = hit call of the paper (q ≤ 0.05, log2 ratio ≤ -1)
Settings in all cases: compound concentration: 200 uM; treatment time: 3 h
USP34 = USP34 (UniProt Q70CQ2)
USP34, sequence (Q70CQ2 whole entry, the tested form may be a part): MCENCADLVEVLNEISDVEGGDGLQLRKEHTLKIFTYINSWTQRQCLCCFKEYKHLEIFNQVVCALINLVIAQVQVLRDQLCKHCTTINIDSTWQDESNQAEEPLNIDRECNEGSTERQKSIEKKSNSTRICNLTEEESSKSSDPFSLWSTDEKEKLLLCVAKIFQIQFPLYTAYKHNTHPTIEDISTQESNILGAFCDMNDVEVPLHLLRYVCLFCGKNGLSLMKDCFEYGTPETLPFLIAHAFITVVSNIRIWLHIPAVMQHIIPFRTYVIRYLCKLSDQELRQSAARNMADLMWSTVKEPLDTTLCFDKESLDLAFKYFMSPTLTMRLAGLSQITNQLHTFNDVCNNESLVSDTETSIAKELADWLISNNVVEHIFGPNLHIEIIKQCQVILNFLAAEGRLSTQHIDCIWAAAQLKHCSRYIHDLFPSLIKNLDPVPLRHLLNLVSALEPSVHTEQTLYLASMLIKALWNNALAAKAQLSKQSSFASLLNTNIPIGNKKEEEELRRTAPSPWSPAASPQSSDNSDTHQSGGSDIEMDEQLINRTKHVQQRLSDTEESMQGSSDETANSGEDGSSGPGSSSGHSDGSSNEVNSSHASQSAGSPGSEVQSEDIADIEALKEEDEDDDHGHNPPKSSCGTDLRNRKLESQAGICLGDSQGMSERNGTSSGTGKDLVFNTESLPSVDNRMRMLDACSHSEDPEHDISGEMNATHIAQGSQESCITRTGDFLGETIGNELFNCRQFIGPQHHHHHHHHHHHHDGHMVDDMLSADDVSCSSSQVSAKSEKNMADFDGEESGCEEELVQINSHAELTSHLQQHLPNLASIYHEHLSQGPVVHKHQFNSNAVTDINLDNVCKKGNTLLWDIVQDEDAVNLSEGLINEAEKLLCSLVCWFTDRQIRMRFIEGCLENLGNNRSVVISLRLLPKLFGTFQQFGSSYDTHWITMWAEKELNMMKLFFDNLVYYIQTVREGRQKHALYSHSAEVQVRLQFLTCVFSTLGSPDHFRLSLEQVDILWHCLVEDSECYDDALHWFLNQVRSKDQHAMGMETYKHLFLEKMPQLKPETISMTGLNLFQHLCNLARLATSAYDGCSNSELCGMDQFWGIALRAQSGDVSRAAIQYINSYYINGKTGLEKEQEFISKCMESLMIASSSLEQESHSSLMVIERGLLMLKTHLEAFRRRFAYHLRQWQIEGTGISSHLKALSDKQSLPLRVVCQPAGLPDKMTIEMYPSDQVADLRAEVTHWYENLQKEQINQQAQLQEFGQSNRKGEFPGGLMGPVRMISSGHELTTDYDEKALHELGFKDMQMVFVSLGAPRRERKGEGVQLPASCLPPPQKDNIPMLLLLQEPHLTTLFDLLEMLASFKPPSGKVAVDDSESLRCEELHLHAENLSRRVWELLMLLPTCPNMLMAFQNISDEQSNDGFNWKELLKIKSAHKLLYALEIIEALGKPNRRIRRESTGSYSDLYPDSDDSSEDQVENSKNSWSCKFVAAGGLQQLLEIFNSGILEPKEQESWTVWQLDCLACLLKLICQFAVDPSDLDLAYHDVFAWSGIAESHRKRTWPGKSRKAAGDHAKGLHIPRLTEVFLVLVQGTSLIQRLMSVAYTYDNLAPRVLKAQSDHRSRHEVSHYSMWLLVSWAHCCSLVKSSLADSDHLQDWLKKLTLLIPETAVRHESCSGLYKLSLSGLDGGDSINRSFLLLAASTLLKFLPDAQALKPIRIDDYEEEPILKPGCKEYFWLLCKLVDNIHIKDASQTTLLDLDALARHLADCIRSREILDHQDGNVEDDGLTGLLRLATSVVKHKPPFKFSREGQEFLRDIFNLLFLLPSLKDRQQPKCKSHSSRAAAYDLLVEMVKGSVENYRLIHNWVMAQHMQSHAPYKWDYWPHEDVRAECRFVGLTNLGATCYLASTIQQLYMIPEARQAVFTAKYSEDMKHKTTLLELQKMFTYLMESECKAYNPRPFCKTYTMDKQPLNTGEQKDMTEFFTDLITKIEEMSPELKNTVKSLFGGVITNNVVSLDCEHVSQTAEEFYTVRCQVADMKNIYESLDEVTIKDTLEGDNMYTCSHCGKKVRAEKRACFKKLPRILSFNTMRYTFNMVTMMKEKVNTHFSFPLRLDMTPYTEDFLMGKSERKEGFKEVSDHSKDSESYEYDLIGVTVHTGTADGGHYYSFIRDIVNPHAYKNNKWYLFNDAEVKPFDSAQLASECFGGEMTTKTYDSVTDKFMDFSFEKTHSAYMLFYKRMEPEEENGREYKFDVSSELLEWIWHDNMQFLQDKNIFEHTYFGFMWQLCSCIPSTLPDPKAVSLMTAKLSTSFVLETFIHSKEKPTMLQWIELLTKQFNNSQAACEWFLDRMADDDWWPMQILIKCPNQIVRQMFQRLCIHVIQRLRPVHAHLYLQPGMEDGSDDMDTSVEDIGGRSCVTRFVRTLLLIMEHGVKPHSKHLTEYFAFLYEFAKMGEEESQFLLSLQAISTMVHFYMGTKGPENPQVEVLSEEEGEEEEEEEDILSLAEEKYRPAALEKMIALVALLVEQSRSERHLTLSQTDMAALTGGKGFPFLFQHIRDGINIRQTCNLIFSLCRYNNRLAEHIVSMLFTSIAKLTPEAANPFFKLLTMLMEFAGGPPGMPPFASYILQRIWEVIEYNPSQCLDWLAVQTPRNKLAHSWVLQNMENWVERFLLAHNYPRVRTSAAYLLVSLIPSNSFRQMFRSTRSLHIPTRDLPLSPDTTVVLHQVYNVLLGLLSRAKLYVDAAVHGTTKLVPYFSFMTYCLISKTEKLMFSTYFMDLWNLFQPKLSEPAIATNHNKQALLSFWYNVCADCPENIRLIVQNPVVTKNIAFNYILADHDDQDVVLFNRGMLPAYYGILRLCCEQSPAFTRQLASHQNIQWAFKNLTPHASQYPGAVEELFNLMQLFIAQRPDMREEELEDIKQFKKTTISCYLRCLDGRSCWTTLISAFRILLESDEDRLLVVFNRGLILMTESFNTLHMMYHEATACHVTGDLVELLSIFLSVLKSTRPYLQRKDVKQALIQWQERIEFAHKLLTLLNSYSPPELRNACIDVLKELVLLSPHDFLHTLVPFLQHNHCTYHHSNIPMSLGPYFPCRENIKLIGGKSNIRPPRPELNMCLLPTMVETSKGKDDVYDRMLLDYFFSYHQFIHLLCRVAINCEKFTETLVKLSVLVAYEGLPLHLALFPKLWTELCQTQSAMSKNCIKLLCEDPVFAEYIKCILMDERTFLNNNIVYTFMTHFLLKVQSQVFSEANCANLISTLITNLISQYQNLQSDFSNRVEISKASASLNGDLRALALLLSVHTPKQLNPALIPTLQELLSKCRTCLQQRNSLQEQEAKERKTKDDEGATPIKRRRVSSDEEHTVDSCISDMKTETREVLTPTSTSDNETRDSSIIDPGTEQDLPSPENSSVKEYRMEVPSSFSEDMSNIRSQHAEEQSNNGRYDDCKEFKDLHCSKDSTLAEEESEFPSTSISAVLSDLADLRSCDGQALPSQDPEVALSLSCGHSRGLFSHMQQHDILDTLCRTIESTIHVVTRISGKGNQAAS
Summary of the method: (§1)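 Each value is an average log2 ratio of fragment to vehicle, tested by unpaired t-test. The underlying Spectronaut label-free quantities were global-median-normalised, and only proteins with ≥2 unique peptides were included. Triplicate HEK293T lysate samples (495 µg) were exposed to fragment at 200 µM or vehicle for 3 h, then to Biotin-Ahx-Ub-VS at 0.5 µM final for 1 h, before NeutrAvidin enrichment of labelled DUBs, LysC and trypsin digestion, and diaPASEF LC-MS/MS.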

USP36 = target: T1, USP36 (UniProt Q9P275)
T1 sequence (whole entry): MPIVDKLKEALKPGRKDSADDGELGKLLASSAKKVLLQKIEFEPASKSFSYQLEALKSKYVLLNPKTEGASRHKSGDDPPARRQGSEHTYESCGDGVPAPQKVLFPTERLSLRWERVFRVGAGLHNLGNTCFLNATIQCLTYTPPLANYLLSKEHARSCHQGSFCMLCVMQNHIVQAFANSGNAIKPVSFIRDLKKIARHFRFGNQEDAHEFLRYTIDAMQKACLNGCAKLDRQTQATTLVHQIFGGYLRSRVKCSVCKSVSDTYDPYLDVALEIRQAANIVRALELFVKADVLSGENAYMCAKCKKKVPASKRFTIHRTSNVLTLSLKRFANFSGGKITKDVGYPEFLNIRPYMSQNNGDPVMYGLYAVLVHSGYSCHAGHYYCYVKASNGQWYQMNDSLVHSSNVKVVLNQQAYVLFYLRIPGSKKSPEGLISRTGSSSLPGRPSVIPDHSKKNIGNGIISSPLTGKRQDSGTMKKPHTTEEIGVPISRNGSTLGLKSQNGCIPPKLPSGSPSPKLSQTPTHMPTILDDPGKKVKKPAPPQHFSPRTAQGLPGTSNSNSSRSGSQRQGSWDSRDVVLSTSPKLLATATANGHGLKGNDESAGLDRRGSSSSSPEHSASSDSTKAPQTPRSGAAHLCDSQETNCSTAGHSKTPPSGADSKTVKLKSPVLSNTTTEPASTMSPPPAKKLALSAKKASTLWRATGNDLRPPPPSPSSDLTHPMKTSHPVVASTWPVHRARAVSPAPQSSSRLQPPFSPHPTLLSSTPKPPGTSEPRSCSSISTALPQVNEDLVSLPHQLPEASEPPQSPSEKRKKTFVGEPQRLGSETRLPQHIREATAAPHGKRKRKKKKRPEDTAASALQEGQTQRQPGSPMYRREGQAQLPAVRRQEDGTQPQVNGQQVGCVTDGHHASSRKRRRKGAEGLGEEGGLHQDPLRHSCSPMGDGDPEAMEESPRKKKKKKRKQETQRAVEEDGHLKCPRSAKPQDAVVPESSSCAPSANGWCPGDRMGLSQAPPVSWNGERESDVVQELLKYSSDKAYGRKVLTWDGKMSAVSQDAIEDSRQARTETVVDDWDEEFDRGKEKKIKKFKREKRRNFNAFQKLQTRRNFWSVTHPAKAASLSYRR
Summary of the method: as §1

USP38 = target: T2, USP38 (UniProt Q8NB14)
T2 sequence (whole entry): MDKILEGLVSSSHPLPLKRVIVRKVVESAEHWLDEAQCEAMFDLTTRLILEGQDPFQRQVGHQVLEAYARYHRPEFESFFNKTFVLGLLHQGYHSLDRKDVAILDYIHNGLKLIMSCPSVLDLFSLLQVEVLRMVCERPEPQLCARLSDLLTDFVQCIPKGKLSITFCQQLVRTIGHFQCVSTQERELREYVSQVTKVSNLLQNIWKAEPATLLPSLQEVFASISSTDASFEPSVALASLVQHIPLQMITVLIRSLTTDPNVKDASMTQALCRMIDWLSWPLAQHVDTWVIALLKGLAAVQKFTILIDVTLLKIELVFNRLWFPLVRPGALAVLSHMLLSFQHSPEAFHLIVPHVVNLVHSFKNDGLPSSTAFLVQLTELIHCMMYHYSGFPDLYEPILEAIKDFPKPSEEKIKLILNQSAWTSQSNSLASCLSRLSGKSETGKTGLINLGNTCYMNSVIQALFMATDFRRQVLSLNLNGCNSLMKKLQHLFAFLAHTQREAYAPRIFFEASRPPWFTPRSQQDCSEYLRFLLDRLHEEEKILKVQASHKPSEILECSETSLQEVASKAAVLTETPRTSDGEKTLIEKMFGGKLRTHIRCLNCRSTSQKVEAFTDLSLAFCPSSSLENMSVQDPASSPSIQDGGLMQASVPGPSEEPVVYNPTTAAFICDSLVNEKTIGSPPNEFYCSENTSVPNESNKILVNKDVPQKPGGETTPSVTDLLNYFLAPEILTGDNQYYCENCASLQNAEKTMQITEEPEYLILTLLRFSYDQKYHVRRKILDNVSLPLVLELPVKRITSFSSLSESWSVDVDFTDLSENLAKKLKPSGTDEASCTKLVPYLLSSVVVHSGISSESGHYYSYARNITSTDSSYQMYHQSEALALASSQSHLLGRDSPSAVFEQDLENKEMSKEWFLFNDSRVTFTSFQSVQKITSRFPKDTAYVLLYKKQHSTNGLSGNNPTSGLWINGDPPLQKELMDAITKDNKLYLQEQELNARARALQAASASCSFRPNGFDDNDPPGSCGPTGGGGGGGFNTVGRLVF
Summary of the method: as §1

USP39 = target: T3, USP39 (UniProt Q53GS9)
T3 sequence (whole entry): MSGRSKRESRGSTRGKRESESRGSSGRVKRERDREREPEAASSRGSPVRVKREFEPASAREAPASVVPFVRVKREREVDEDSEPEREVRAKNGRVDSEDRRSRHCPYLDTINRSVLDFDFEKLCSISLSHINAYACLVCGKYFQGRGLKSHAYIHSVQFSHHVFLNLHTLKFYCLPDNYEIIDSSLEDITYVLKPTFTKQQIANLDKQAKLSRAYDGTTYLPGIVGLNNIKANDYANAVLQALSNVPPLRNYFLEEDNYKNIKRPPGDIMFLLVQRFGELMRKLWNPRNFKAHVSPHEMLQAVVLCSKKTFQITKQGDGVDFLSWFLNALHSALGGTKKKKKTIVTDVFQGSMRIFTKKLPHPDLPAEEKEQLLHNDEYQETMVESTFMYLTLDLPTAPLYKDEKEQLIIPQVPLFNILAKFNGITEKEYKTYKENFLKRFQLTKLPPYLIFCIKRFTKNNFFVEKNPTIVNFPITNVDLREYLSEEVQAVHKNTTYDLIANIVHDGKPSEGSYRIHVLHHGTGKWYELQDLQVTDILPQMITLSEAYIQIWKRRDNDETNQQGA
Summary of the method: as §1

USP4 = target: T4, USP4 (UniProt Q13107)
T4 sequence (whole entry): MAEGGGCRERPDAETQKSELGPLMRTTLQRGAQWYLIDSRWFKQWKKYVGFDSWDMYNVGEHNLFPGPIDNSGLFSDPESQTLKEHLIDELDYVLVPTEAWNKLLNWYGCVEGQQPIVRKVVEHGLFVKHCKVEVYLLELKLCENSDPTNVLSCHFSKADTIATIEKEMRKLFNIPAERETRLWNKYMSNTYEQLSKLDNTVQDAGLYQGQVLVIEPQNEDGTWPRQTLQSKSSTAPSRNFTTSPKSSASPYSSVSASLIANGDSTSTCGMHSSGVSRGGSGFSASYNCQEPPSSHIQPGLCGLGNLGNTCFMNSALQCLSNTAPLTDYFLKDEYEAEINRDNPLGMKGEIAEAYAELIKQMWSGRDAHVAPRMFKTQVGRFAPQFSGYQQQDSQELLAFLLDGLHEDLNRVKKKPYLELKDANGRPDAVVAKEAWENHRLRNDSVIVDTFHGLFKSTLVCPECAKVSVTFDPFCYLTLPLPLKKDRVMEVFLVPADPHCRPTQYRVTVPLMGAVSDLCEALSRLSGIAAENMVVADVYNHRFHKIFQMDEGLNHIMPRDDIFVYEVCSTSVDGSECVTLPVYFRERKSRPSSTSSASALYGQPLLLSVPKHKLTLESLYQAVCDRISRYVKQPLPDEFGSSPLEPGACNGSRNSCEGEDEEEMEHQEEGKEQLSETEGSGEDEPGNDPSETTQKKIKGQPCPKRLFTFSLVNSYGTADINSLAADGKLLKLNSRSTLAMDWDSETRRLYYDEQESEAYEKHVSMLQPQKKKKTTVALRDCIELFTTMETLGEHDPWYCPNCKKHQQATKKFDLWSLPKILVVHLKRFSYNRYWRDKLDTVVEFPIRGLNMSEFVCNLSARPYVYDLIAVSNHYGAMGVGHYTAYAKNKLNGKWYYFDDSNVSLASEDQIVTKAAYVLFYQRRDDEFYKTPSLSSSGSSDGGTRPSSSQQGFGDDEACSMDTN
Summary of the method: as §1

Measured: log2 ratio of Biotin-Ahx-Ub-VS probe labelling

CC1(NC(=O)CCl)CCS(=O)(=O)C1 (stereo not given)
inactive: USP34 -0.257 | USP36 -0.302 | USP38 -0.653 | USP39 -0.0411 | USP4 -0.424
